Laboratory results reported in PubChem BioAssay (EPA / NIEHS).
“And” between values parts separate entries of the source, which are not always exact repeats. Equal entries are not always repeated. Inconclusive results are not listed. Some compounds were tested as several samples or in several runs, with calls that do not always agree. The source made the active and inactive calls. How the source made its calls, unless noted: active means hit-call score of the fitted dose curve at least 0.9, where 1 is the maximum; inactive means score below 0.9.

What was measured:
[1] = BSK_BT_PBMCCytotoxicity: PBMC Cytotoxicity Assessment in the BioMAP Diversity Plus: BT Assay (AID 2284225); conditions: primary human B cells with PBMC;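 further: PBMC viability measured by Alamar Blue dye reduction fluorescence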
Outline: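 Viability by Alamar Blue reduction (6 h, ex/em 546/580 nm) after 90 h culture of SEB/TSST-1-activated PBMC (20 ng/mL each) given compound 1 h before activation. DMSO served as baseline for curve fitting.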

[2] = read-out: Secreted IgG (sIgG), gene 3500; test: BSK_BT_sIgG: BioMAP Diversity Plus: BT Assay for Secreted IgG (sIgG) Biomarker Activity (AID 2284226); conditions: primary human B cells with PBMC
Outline: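 Cells (B cells with peripheral blood mononuclear cells) are dosed, cultured 24 h, then supernatant IgG is measured by ELISA. DMSO serves as negative control; curves are fitted for signal increase.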

[3] = BSK_BT_Bcell_Proliferation: Viability Assessment in the BioMAP Diversity Plus: BT Assay for B cell Proliferation (AID 2284227); conditions: primary human B cells with PBMC
Outline: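 SRB-based protein staining (0.1% SRB after 10% TCA fixation, 560 nm) quantifies proliferation in human B cells co-cultured with PBMC, 72 h post-dosing, with signal gain scored relative to DMSO negative control.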

[4] = read-out: Interleukin 6 (IL6), IL6 (gene 3569); test: BSK_BT_xIL6: BioMAP Diversity Plus: BT Assay for Interleukin 6 (IL6) Biomarker Activity (AID 2284228); conditions: primary human B cells with PBMC
Outline: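 Readout: secreted IL-6 via Luminex xMAP multiplex, 24 h post-dosing. System: primary human B cells co-cultured with PBMC. Signal change scored relative to DMSO vehicle, positive fitting direction.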

[5] = read-out: Interleukin 17A (IL17A), IL17A (gene 3605); test: BSK_BT_xIL17A: BioMAP Diversity Plus: BT Assay for Interleukin 17A (IL17A) Biomarker Activity (AID 2284229); conditions: primary human B cells with PBMC
Outline: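 Luminex xMAP readout of secreted IL-17A; human B cell + PBMC co-culture; 24 h post-dose; positive-direction fit vs DMSO negative control.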

[6] = read-out: Tumor necrosis factor (Homo sapiens) (UniProt P01375); test: BSK_BT_xTNFa: BioMAP Diversity Plus: BT Assay for Tumor necrosis factor alpha (TNF-alpha) Biomarker Activity (AID 2284230); conditions: primary human B cells with PBMC
Outline: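 Compounds were added to a B cell plus PBMC co-culture, and after 24 h secreted TNF-alpha was quantified with Luminex xMAP technology, with responses fitted upward from the DMSO control.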

[7] = read-out: Vascular cell adhesion molecule 1 (VCAM1), VCAM1 (gene 7412); test: BSK_MyoF_VCAM1: BioMAP Diversity Plus: MyoF Assay for Vascular cell adhesion molecule 1 (VCAM1) Biomarker Activity (AID 2284231); conditions: primary human lung fibroblasts
Outline: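 MyoF system, lung fibroblasts; 24 h post-dose; VCAM-1 by ELISA; gain-of-signal fit vs DMSO baseline.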

[8] = read-out: Collagen III, COL3A1 (gene 1281); test: BSK_MyoF_CollagenIII: BioMAP Diversity Plus: MyoF Assay for Collagen III Biomarker Activity (AID 2284239); conditions: primary human lung fibroblasts
Outline: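 Lung fibroblast culture; 24 h compound exposure; collagen III by ELISA; gain-of-signal fit vs DMSO baseline.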

[9] = read-out: Interleukin 17F (IL17F), IL17F (gene 112744); test: BSK_BT_xIL17F: BioMAP Diversity Plus: BT Assay for Interleukin 17F (IL17F) Biomarker Activity (AID 2284243); conditions: primary human B cells with PBMC
Outline: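 Secreted IL-17F, read on LumineX xMAP beads, was taken as the endpoint. Cultures combined human B cells and peripheral blood mononuclear cells, sampled 24 hours after dosing, with DMSO serving as negative control.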

[10] = CCTE_Mundy_HCI_hNP1_Pro_ResponderAvgInten: CCTE's Proliferation Assay in human neuroprogenitor cells, Mundy Lab (AID 2284224; active means hit-call score of the fitted dose curve at least 0.9, where 1 is the maximum;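 further: human neural progenitor cells hNP1 derived from WA09 embryonic stem cells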)
Outline: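 Human neuroprogenitors (hNP1, WA09 lineage) receive test chemical after 40 to 44 hours of attachment. A four-hour BrdU pulse begins twenty hours later, followed by fixation and high content imaging; signal is referenced to DMSO controls.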

[11] = read-out: Collagen I, COL1A1 (gene 1277); test: BSK_MyoF_CollagenI: BioMAP Diversity Plus: MyoF Assay for Collagen I Biomarker Activity (AID 2284238); conditions: primary human lung fibroblasts
Outline: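 ELISA readout of Collagen I after 24 h chemical treatment of primary human lung fibroblast cultures; gain of signal scored relative to DMSO vehicle baseline.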

[12] = CCTE_Mundy_HCI_hNP1_Casp3_7: CCTE's Caspase-Glo 3/7 Assay in human neuroprogenitor cells for Apoptosis, Mundy Lab (AID 2284240)
Outline: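 Neuroepithelial-lineage stem cells from WA09 embryonic cells were treated with chemicals after 40–44 h of culture. Twenty-four hours later, caspase-3/7 activation was detected luminescently after a 30 min room-temperature reagent step, with DMSO as baseline.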

[13] = CCTE_Mundy_HCI_hNP1_CellTiter: CCTE's Cell Titer-Glo 2 Assay in human neuroprogenitor cells for Viability, Mundy Lab (AID 2284241; active means hit-call score of the fitted dose curve at least 0.9, where 1 is the maximum)
Outline: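 Measures ATP content in human neural progenitors derived from WA09 embryonic cells. Read-out at 26.5 hours after dosing, with DMSO serving as the negative control and baseline.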

Sequence of Tumor necrosis factor (Homo sapiens) (P01375 whole entry, looked up): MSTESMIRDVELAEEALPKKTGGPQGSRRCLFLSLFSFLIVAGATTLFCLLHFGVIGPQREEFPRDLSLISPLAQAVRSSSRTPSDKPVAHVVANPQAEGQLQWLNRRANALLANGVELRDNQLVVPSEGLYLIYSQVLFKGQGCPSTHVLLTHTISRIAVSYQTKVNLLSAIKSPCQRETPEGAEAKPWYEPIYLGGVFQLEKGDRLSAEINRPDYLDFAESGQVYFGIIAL

| Compound | outcome [1] | outcome [2] | outcome [3] | outcome [4] | outcome [5] | outcome [6] | outcome [7] | outcome [8] | outcome [9] | outcome [10] | AC50 [7] | outcome [11] | outcome [12] | outcome [13] | AC50 [3] | AC50 [2] | AC50 [4] | AC50 [1] | AC50 [8] |
| --- | --- | --- | --- | --- | --- | --- | --- | --- | --- | --- | --- | --- | --- | --- | --- | --- | --- | --- | --- |
| C=C(C)C(=O)OCCC(F)(F)C(F)(F)C(F)(F)C(F)(F)C(F)(C(F)(F)F)C(F)(F)F | inactive | inactive | inactive | inactive | inactive | inactive | inactive | inactive | inactive | – | – | – | – | – | – | – | – | – | – |
| FC(F)(F)C(F)(F)C(F)(F)C(F)(F)C(F)(F)C(F)(F)C(F)(F)C(F)(F)CCS | inactive | inactive | inactive | inactive | – | inactive | inactive | inactive | inactive | inactive | 6.22 µM (active) | inactive | inactive | inactive | – | – | – | – | – |
| C=C(C)C(=O)OCC(F)(F)C(F)(F)C(F)(F)F | inactive | inactive | inactive | inactive | – | inactive | inactive | inactive | inactive | inactive | – | – | inactive | inactive | 2.27 µM (active) | – | – | – | – |
| CCN(CC)c1ccc2c(C)cc(=O)oc2c1 | inactive | – | inactive | – | inactive | inactive | inactive | inactive | inactive | – | – | inactive | – | – | – | 28.3 µM (active) | 10.9 µM (active) | – | – |
| C=CC(F)(F)C(F)(F)C(F)(F)C(F)(F)C(F)(F)C(F)(F)C(F)(F)C(F)(F)F | inactive | inactive | inactive | inactive | inactive | inactive | inactive | inactive | inactive | – | – | – | – | – | – | – | – | – | – |
| O=C(O)C(F)(F)C(F)(F)C(F)(F)C(F)(F)C(F)(F)C(F)(F)C(F)(F)C(F)(F)C(F)(F)C(F)F | inactive | inactive | inactive | inactive | inactive | inactive | – | – | inactive | – | 21.5 µM (active) and 23.5 µM (active) | – | – | – | 16.4 µM (active) | – | – | 22.9 µM (active) | 18.7 µM (active) and 16.4 µM (active) |
| C=C(C)C(=O)OCC(F)(F)C(F)(F)C(F)(F)C(F)(F)C(F)(F)C(F)(F)C(F)(F)F | inactive | inactive | inactive | inactive | inactive | inactive | inactive | inactive | inactive | – | – | inactive | – | – | – | – | – | – | – |
| O=C(O)C(F)(OC(F)(F)C(F)(OC(F)(F)C(F)(OC(F)(F)C(F)(F)C(F)(F)F)C(F)(F)F)C(F)(F)F)C(F)(F)F (stereo not drawn) | inactive | inactive | inactive | inactive | inactive | inactive | inactive | inactive | inactive | – | – | – | – | – | – | – | – | – | – |
